From PubChem BioAssay
For some assays here: Potency and affinity values are given separately. Activity calls are given as the source filed them.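 The calls were made as follows, unless noted: active = primary screen inhibitor hit that blocks the TRPC4 channel at some tested dose, yielding a dose curve; inactive = the rest.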

Assays:
[1] = test system: TRPC4 beta (transient receptor potential cation channel C4), mouse; assay: TRPC4 cation channel opening, retest – cell-based, Fluo4 calcium, HEK293 TRPC4beta/mu-opioid, duplicates, 10 µM, confirmation (AID 2426;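 active = fluorescence ratio normalized to control raised more than 50% in primary screen plus both repeat runs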); conditions: Fluo4 calcium fluorescence, at 10 µM; active compounds read high
[2] = test system: transient receptor potential cation channel C4 beta (TRPC4), mouse; assay: TRPC4 cation channel opening, second retest – cell-based, second round, Fluo4, HEK293 TRPC4beta/mu-opioid, 1 µM, confirmation (AID 2461;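 active = primary screen active and over 50% activation in each of two duplicate runs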); conditions: Fluo4 calcium fluorescence, at 1 µM; active compounds read high
[3] = test system: TRPC4 (transient receptor potential cation channel C4 beta), mouse; assay: potentiation of DAMGO EC20 TRPC4 response – cell-based, second round, Fluo-4, HEK293 TRPC4beta/mu-opioid, 1 µM, confirmation (AID 2554;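 active = primary screen hit whose fluorescence ratio, in both repeats, exceeds the weak agonist control mean by 3 SD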); conditions: DAMGO EC20, Fluo-4 calcium flux, at 1 µM; active compounds read high
[4] = test system: TRPC4 beta (transient receptor potential cation channel C4), mouse; assay: potentiation of DAMGO EC20 TRPC4 response – cell-based, Fluo-4, HEK293 TRPC4beta/mu-opioid, confirmation (AID 2555;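 active = primary screen hit whose calcium fluorescence ratio, in both repeats, exceeds the weak agonist control mean by 3 SD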); conditions: DAMGO EC20, Fluo-4 calcium flux, at 10 µM; active compounds read high
[5] = molecular target: Short transient receptor potential channel 4 (Mus musculus) (UniProt Q9QUQ5); assay: blockers of DAMGO-evoked TRPC4 calcium flux – cell-based, Fluo4, HEK293 TRPC4beta/mu-opioid, confirmation (AID 2636;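 active = calcium signal cut by more than 3 SD below the full-agonist control yet still positive, in both repeats and the earlier primary screen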); conditions: at 10 µM; active compounds read high
Chain of Short transient receptor potential channel 4 (Mus musculus) (Q9QUQ5 whole entry, looked up): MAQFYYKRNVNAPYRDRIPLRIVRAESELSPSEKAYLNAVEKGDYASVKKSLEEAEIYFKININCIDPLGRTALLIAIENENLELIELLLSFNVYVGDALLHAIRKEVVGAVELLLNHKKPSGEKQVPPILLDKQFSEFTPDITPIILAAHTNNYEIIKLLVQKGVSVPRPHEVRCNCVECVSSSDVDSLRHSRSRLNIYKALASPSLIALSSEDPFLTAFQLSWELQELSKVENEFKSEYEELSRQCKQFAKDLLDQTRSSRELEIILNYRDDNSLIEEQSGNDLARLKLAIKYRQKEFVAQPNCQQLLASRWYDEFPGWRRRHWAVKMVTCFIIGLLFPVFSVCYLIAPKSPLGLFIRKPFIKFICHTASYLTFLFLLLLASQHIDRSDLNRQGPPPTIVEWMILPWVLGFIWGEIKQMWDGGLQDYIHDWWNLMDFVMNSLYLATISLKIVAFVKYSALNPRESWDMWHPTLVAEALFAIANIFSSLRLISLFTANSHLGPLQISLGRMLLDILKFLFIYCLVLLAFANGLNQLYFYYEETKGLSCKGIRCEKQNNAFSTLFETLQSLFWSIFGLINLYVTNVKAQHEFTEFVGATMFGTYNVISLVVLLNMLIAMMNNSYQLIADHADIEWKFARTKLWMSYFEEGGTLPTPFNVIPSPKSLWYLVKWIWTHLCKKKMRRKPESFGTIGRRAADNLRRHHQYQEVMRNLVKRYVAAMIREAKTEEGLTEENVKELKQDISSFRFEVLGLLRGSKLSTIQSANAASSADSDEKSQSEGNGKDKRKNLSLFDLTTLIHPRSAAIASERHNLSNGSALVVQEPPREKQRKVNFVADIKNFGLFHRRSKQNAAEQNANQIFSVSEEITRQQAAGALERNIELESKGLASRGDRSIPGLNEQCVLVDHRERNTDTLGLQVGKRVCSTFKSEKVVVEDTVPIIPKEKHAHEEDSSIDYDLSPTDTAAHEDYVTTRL

[6] = molecular target: Short transient receptor potential channel 4 (Mus musculus) (UniProt Q9QUQ5); assay: blockers of DAMGO-evoked TRPC4 calcium flux – cell-based, second round, Fluo4, HEK293 TRPC4beta/mu-opioid, 1 µM, confirmation (AID 2637;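 active = calcium signal ratio cut to more than 3 SD under the fully stimulated control mean yet still positive, in both repeats and the primary screen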); conditions: at 1 µM; active compounds read high
[7] = molecular target: Short transient receptor potential channel 4 (Mus musculus) (UniProt Q9QUQ5); assay: calcium entry via TRPC4 opening agents – cell-based, HEK293 TRPC4/mu-opioid, Fluo-4 calcium, dose response (AID 434937;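 active = primary screen activator hit with a dose response curve and TRPC4 channel activation at any tested dose; inactive = no activation, no dose response, or not a primary hit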)
[8] = molecular target: Short transient receptor potential channel 4 (Mus musculus) (UniProt Q9QUQ5); assay: potentiation of DAMGO-evoked TRPC4 calcium signal – cell-based, HEK293 TRPC4/mu-opioid, Fluo-4 calcium, EC20 DAMGO, dose response (AID 434941;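 active = earlier screen potentiator hit that boosts the TRPC4 ion channel at some dose, with a dose response; inactive = no potentiation, no dose response, or not a prior hit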;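 also: calcium entry triggered by an EC20 dose of DAMGO at the co-expressed mu-opioid receptor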)
[9] = molecular target: Short transient receptor potential channel 4 (Mus musculus) (UniProt Q9QUQ5); assay: block of DAMGO-driven TRPC4 calcium entry – cell-based, HEK293 TRPC4/mu-opioid, Fluo-4 calcium, dose response (AID 434942)
[10] = molecular target: Short transient receptor potential channel 6 (Mus musculus) (UniProt Q61143); assay: TRPC6 blockade by TRPC4 inhibitor hits – cell-based, HEK293, membrane potential dye, duplicate, selectivity assay for TRPC4 inhibitor project, confirmation (AID 434948;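 active = active in primary screen and both duplicates, each dropping signal beyond three positive-control SD with fluorescence still positive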); conditions: HEK293 TRPC6, membrane potential dye fluorescence, at 10 µM, stimulated with maximal-effect acetylcholine; active compounds read high
Chain of Short transient receptor potential channel 6 (Mus musculus) (Q61143 whole entry, looked up): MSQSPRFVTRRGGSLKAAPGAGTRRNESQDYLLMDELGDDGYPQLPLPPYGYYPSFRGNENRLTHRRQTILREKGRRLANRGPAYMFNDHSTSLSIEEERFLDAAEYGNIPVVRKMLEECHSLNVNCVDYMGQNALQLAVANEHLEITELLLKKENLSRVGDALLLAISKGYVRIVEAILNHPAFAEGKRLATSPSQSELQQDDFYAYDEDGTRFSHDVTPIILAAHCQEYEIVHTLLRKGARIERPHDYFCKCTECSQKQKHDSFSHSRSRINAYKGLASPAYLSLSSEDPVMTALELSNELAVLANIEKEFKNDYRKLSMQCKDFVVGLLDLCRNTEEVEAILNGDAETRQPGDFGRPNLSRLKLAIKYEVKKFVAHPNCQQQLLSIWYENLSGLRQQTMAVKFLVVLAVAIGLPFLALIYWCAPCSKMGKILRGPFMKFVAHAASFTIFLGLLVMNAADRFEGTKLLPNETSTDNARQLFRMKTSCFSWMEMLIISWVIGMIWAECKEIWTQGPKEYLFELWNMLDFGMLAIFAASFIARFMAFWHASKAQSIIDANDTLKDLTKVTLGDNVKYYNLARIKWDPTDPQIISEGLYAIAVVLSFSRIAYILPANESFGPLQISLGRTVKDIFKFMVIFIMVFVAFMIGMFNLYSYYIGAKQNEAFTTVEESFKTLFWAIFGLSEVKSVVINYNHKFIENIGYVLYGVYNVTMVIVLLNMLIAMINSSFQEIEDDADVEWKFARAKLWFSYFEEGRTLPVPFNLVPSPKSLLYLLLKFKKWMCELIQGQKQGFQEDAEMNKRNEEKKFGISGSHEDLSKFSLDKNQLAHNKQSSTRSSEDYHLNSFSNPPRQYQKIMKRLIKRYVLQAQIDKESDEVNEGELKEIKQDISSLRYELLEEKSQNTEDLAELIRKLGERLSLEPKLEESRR

[11] = molecular target: Short transient receptor potential channel 6 (Mus musculus) (UniProt Q61143); assay: TRPC6 opening by TRPC4 activator hits – cell-based, HEK293, membrane potential dye, duplicate, selectivity assay for TRPC4 activator project, confirmation (AID 434950;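 active = membrane potential signal rise above negative control mean plus 3 SD in both duplicates, also active in the earlier TRPC4 screen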); conditions: HEK293 TRPC6, membrane potential fluorescence, at 10 µM; activation: active compounds read high; outcome: activation
[12] = molecular target: Short transient receptor potential channel 6 (Mus musculus) (UniProt Q61143); assay: positive modulators of mouse TRPC6 channel – HEK293 cells, membrane potential dye, duplicate, selectivity assay for TRPC4 potentiator project, confirmation (AID 434952;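 active = compound raising the membrane signal above positive-control mean plus 3 SD in both repeats, and a primary screen hit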); conditions: HEK293 TRPC6, membrane potential dye fluorescence, at 10 µM, maximal acetylcholine added after compound; active compounds read high
[13] = molecular target: Short transient receptor potential channel 4 (Mus musculus) (UniProt Q9QUQ5); assay: calcium flux activators in TRPC4/5HT1a cells, counter-screen for TRPC4 activator project, cell-based, second counter screen, HEK293 TRPC4/5HT1a, Fluo-4 (AID 434977;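 active = calcium signal rise above buffer-control mean plus 5 SD in both duplicates, and also a hit in the primary screen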); conditions: Fluo-4 calcium flux, at 10 µM; active compounds read high
[14] = serotonin-gated TRPC4 signal block – cell-based, second counter screen, HEK293 TRPC4/5HT1a, Fluo-4, counter-screen for TRPC4 inhibitor project, confirmation (AID 434978;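 active = primary screen active whose calcium signal fell more than 3 SD beyond the full-serotonin control mean in both duplicate plates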;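 as to outcome: serotonin given first at submaximal then at maximal dose after compound preincubation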); conditions: Fluo-4 calcium flux, at 10 µM, serotonin added to trigger calcium flux; active compounds read high
[15] = test system: TRPC4 (mouse), co-expressed with 5HT1a in HEK293; assay: enhancement of serotonin-evoked TRPC4 response – cell-based, second counter screen, HEK293 TRPC4/5HT1a, Fluo-4, counter-screen for TRPC4 potentiator project, confirmation (AID 434979;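 active = signal rise over 3 SD above mean of control wells given weak agonist, in both repeats and first screen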); conditions: Fluo-4 calcium flux, at 10 µM, serotonin added at its EC20 dose; active compounds read high
[16] = nonspecific calcium rise without TRPC4 – cell-based, HEK293 mu-opioid receptor line, counter-screen for TRPC4 activator project, confirmation (AID 449723;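 active = hit in primary screen, with calcium signal over 5 SD above buffer well mean in both duplicates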;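 also: counter screen cells carry the mu-opioid receptor alone and lack TRPC4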); conditions: HEK293 mu-opioid cells, Fluo-4 calcium fluorescence, at 10 µM; active compounds read high
[17] = nonspecific potentiation of DAMGO calcium response – cell-based, HEK293 mu-opioid receptor line, counter-screen for TRPC4 allosteric potentiator project, confirmation (AID 449724;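 active = calcium signal rise more than 3 SD above the low-dose agonist control mean, in both duplicate plates and the primary screen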); conditions: HEK293 mu-opioid receptor cells, Fluo-4 calcium flux, at 10 µM, compound added before EC20 DAMGO stimulus; active compounds read high

CCN(CC)CCn1c(=N)n(CC(O)COc2cccc(C)c2)c2ccccc21 (stereo unspecified)
inactive: outcome [1] | outcome [2] | outcome [3] | outcome [4] | outcome [6] | outcome [7] | outcome [8] | outcome [9] | outcome [10] | outcome [11] | outcome [12] | outcome [13] | outcome [15] | outcome [16] | outcome [17]
active: inhibition [5] 88% | inhibition [14] 6.72%

COc1ccc(F)cc1C(=O)C1CCCN(Cc2cccn2-c2ccccn2)C1 (stereo unspecified)
inactive: outcome [1] | outcome [2] | outcome [3] | outcome [4] | outcome [5] | outcome [6] | outcome [7] | outcome [8] | outcome [9] | outcome [10] | outcome [11] | outcome [12] | outcome [13] | outcome [14] | outcome [15] | outcome [16] | outcome [17]

CCN(CC(=O)NCc1ccc(Cl)cc1)CC(=O)NC1(C#N)CCCC1
inactive: outcome [1] | outcome [2] | outcome [3] | outcome [4] | outcome [5] | outcome [6] | outcome [7] | outcome [8] | outcome [9] | outcome [10] | outcome [11] | outcome [12] | outcome [13] | outcome [14] | outcome [15] | outcome [16] | outcome [17]

C=CCn1c(SCC(=O)c2ccc(NS(=O)(=O)c3ccccc3)cc2)nnc1-c1cccs1
inactive: outcome [1] | outcome [2] | outcome [3] | outcome [4] | outcome [5] | outcome [6] | outcome [7] | outcome [8] | outcome [9] | outcome [10] | outcome [11] | outcome [12] | outcome [13] | outcome [14] | outcome [16] | outcome [17]
active: potentiation [15] 14%

CC(=O)Nc1cccc(C(=O)OC(C(=O)c2ccc(C)cc2)c2ccccc2)c1 (stereo unspecified)
active: potentiation [15] 22.7%
inactive: outcome [1] | outcome [2] | outcome [3] | outcome [4] | outcome [5] | outcome [6] | outcome [7] | outcome [8] | outcome [9] | outcome [10] | outcome [11] | outcome [12] | outcome [13] | outcome [14] | outcome [16] | outcome [17]

C/C(=N/OCO/N=C(/C)c1ccc(F)cc1)c1ccc(F)cc1
inactive: outcome [1] | outcome [2] | outcome [3] | outcome [4] | outcome [5] | outcome [6] | outcome [7] | outcome [8] | outcome [9] | outcome [10] | outcome [11] | outcome [12] | outcome [13] | outcome [14] | outcome [15] | outcome [16] | outcome [17]

CN1CCN(c2ccc(Cl)cc2NC(=O)/C=C/c2cccc(F)c2)CC1
inactive: outcome [1] | outcome [2] | outcome [4] | outcome [5] | outcome [6] | outcome [7] | outcome [8] | outcome [9] | outcome [10] | outcome [11] | outcome [12] | outcome [13] | outcome [14] | outcome [16] | outcome [17]
active: potentiation [3] 11% | potentiation [15] 41.1%

O=C(COc1ccccc1)NC1CCCCCCC1
active: potentiation [3] 9% | potentiation [4] 33% | potentiation [15] 40.7%
inactive: outcome [1] | outcome [2] | outcome [5] | outcome [6] | outcome [7] | outcome [8] | outcome [9] | outcome [10] | outcome [11] | outcome [12] | outcome [13] | outcome [14] | outcome [16] | outcome [17]

NC(=O)c1ccc(Oc2ccc3c(c2)CCC3)c([N+](=O)[O-])c1
inactive: outcome [1] | outcome [2] | outcome [3] | outcome [5] | outcome [6] | outcome [7] | outcome [8] | outcome [9] | outcome [10] | outcome [11] | outcome [12] | outcome [13] | outcome [14] | outcome [16] | outcome [17]
active: potentiation [4] 42% | potentiation [15] 84.5%

CC1CCCN(C2=C(NS(=O)(=O)c3ccc(Br)cc3)C(=O)c3ccccc3C2=O)C1 (stereo unspecified)
inactive: outcome [1] | outcome [2] | outcome [3] | outcome [4] | outcome [5] | outcome [6] | outcome [7] | outcome [8] | outcome [9] | outcome [10] | outcome [11] | outcome [12] | outcome [13] | outcome [14] | outcome [15] | outcome [16] | outcome [17]

CCCCN(C)CCNC(=O)c1ccc(Cn2c(=S)[nH]c3ccc(Br)cc3c2=O)cc1
inactive: outcome [1] | outcome [2] | outcome [3] | outcome [5] | outcome [6] | outcome [7] | outcome [8] | outcome [9] | outcome [10] | outcome [11] | outcome [12] | outcome [13] | outcome [14] | outcome [16] | outcome [17]
active: potentiation [4] 16% | potentiation [15] 33.5%

CCOc1ccc2ccccc2c1/C=N/NC(=O)c1cc(C)[nH]n1
inactive: outcome [1] | outcome [2] | outcome [3] | outcome [4] | outcome [5] | outcome [6] | outcome [7] | outcome [8] | outcome [9] | outcome [10] | outcome [11] | outcome [12] | outcome [13] | outcome [14] | outcome [15] | outcome [16] | outcome [17]

CCOC(=O)CC(NC(=O)c1cc2cc(Cl)cc(Cl)c2oc1=O)c1cccc([N+](=O)[O-])c1 (stereo unspecified)
inactive: outcome [1] | outcome [2] | outcome [3] | outcome [5] | outcome [6] | outcome [7] | outcome [8] | outcome [9] | outcome [10] | outcome [11] | outcome [12] | outcome [13] | outcome [14] | outcome [15] | outcome [16] | outcome [17]
active: potentiation [4] 35%
